Laboratory results published in PubChem BioAssay (Tox21).
Inconclusive results are not listed. Calls of active or inactive are those of the source. Unless noted, calls follow the shape of the dose curve; as a rule, active = well fitted curve in the direction sought with a large enough effect in the repeat runs; inconclusive = weak or mixed curves; inactive = no such curve, though single readings can be large; an effect the other way counts as inactive or inconclusive.

Tests used:
[1] = qHTS assay to identify small molecule antagonists of the retinoid-related orphan receptor gamma (ROR-gamma) signaling pathway - cell viability counter screen (AID 1159520); also: nearly all actives have a fitted effect of over 50% in size; also: potency is read from the fitted curve at half-maximal effect
Outline: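 Tet-on ROR gamma CHO cells were given compounds for 2 hr, then doxycycline hyclate at 1 uM final, and incubated 16 hr at 37 C. Viability was measured as ATP content by CellTiter-Glo luminescence.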

[2] = qHTS assay to identify small molecule agonists of the AP-1 signaling pathway - cell viability counter screen (AID 1159525; calls by dose curve; also: nearly all actives have a fitted effect of over 55% in size; also: potency is read from the fitted curve at half-maximal effect)
Outline: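 Same-well cytotoxicity counter screen of the Tox21 10K library in ME-180 cells. The readout is ATP-dependent luminescence after 5 h compound treatment. Data are normalised to DMSO and tetra n-octyl ammonium bromide controls.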

[3] = qHTS assay to identify small molecule agonists of the RXR signaling pathway - cell viability counter screen (AID 1159529); also: nearly all actives have a fitted effect of over 50% in size; also: potency is read from the fitted curve at half-maximal effect
Outline: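 CellTiter-Glo luminescence gave viability in the wells also read for beta-lactamase. Cells (RXR-alpha-UAS-bla HEK 293T, 2% charcoal-stripped FBS medium) had 5 hr plating, then 16 hr compound exposure at 37 C; tetraoctyl ammonium bromide served as positive control.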

[4] = qHTS assay to identify small molecule antagonists of the retinoid acid receptor (RAR) signaling pathway - cell viability counter screen (AID 1159551); also: nearly all actives have a fitted effect of over 35% in size; also: potency is read from the fitted curve at half-maximal effect
Outline: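 Measured by luminescent ATP detection, viability reflects C3RL4 cells treated 6 h at 37 C with test chemicals in the presence of 1 uM (final) retinol.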

[5] = qHTS assay to identify small molecule antagonists of the retinoic acid receptor (RAR) signaling pathway (AID 1159552; also: nearly all actives have a fitted effect of over 50% in size; also: potency is read from the fitted curve at half-maximal effect)
Outline: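 Luminescent RARE reporter read-out in C3RL4 cells: 6 hr co-treatment at 37 C of test compounds with retinol at 1 uM final. Cells plated overnight beforehand; luciferase reagent incubated 30 min at room temperature before reading.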

[6] = qHTS assay to identify small molecule antagonists of the estrogen related receptor signaling pathway with the pleiotropic PPARgamma coactivator (PGC) cell viability counter screen (AID 1224822; also: potency is read from the fitted curve at half-maximal effect)
Outline: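 Counter screen for cell viability: PGC/ERR cells, 6 h pre-incubation after plating, 17.5 h compound exposure at 37 C, fluorescence from CellTiter-Fluor after 30 min.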

[7] = qHTS assay to identify small molecule antagonists of the estrogen related receptor (ERR) signaling pathway from Tox21 library - cell viability counter screen (AID 1224834); also: nearly all actives have a fitted effect of over 30% in size; also: potency is read from the fitted curve at half-maximal effect
Outline: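 Seeded ERR cells were rested 6 h at 37 C/5% CO2 before compounds, positive and negative controls or DMSO were added. Incubation continued for 17.5 h, and viability was then quantified by CellTiter-Fluor fluorescence.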

[8] = molecular target: Luciferin 4-monooxygenase (Photinus pyralis) (UniProt P08659); assay: qHTS assay to identify small molecule inhibitors of firefly luciferase (AID 1224835); also: nearly all actives have a fitted effect of over 25% in size; also: potency is read from the fitted curve at half-maximal effect
Outline: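 Biochemical qHTS: compounds run as interplate titrations against purified firefly enzyme, with D-luciferin and ATP each at its KM concentration. Light output recorded by CCD imaging.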

[9] = qHTS assay to identify small molecule agonists of the constitutive androstane receptor (CAR) signaling pathway - cell viability counter screen (AID 1224836); also: nearly all actives have a fitted effect of over 45% in size; also: potency is read from the fitted curve at half-maximal effect
Outline: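 Cell viability multiplexed with the CAR agonist screen: CellTiter-Fluor fluorescence after 23 hr at 37 C. HepG2-CYP2B6-hCAR cells got compounds at 15 concentrations with PK11195 at 0.75 uM final.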

[10] = qHTS assay to identify small molecule agonists of the AP-1 signaling pathway (AID 1159526; calls by dose curve; also: % is scaled to controls: 0 for no effect and ±100 for the full control effect)
[11] = molecular target: Retinoic acid receptor RXR-alpha (Homo sapiens) (UniProt P19793); assay: qHTS assay to identify small molecule agonists of the RXR signaling pathway (AID 1159527; calls by dose curve; also: % is scaled to controls: 0 for no effect and ±100 for the full control effect; nearly all actives have a fitted effect of over 35% in size)
Outline: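 Agonist-mode beta-lactamase reporter assay: HEK 293T RXR-alpha-UAS-bla cells treated 16 hr at 37 C with compounds, 9-cis retinoic acid as positive control. LiveBLAzer FRET substrate, 405 nm excitation, 460/530 nm emission.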

[12] = qHTS assay to identify small molecule antagonists of the constitutive androstane receptor (CAR) signaling pathway - cell viability counter screen (AID 1224837); also: nearly all actives have a fitted effect of over 45% in size; also: potency is read from the fitted curve at half-maximal effect
Outline: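 To flag cytotoxic false antagonists, HepG2 hCAR/CYP2B6-2.2kb cells were treated 23 hr with 15-concentration compound series and 50 nM CITCO at 37 C/5% CO2; CellTiter-Fluor fluorescence was the measured end point.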

[13] = qHTS assay to identify small molecule antagonists of the vitamin D receptor (VDR) signaling pathway - cell viability counter screen (AID 743225); also: nearly all actives have a fitted effect of over 50% in size; also: potency is read from the fitted curve at half-maximal effect
Outline: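 Cytotoxicity counter screen read by CellTiter-Glo luminescence (30 min, room temperature) in the same wells as the VDR-bla antagonist readout. HEK 293T VDR-UAS-bla cells had 16 h at 37C with compound and 3 nM (final) 1-alpha,25-dihydroxyvitamin D3, then 2 h with FRET substrate.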

[14] = molecular target: Nuclear receptor ROR-gamma (Homo sapiens) (UniProt P51449); assay: qHTS assay to identify small molecule antagonists of the retinoid-related orphan receptor gamma (ROR-gamma) signaling pathway (AID 1159521; also: nearly all actives have a fitted effect of over 50% in size; also: potency is read from the fitted curve at half-maximal effect)
Outline: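 Antagonist read-out: drop in luminescence (ONE-Glo) from an RORE-LUC reporter in CHO cells with doxycycline-inducible ROR-gamma; 2 hr compound pretreatment, 1 uM doxycycline, 16 hr incubation at 37 C.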

[15] = qHTS assay to identify small molecule agonists of the estrogen related receptor (ERR) signaling pathway (AID 1224820); also: % is scaled to controls: 0 for no effect and ±100 for the full control effect
Outline: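 An ERR cell line provided by NTP was seeded at 2,000 cells per well and allowed to settle for 6 h before compounds in DMSO were added. After 18 h at 37 C, luciferase activity was measured by One-Glo luminescence.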

[16] = test system: estrogen-related receptor alpha (ERRalpha) with PGC-1alpha coactivator, human; assay: qHTS assay to identify small molecule antagonists of the estrogen related receptor signaling pathway with the pleiotropic PPARgamma coactivator (PGC) (AID 1224821; calls by dose curve)
Outline: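 A PGC/ERR cell line supplied by NTP is seeded, allowed 6 h at 37 C, and treated with test compounds in DMSO for 18 h. Signal is then measured as luciferase luminescence using One-Glo.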

[17] = qHTS assay to identify small molecule antagonists of the estrogen related receptor (ERR) signaling pathway - cell viability counter screen (AID 1224818); also: series mostly up to about 46 µM; % is scaled to controls: 0 for no effect and ±100 for the full control effect
Outline: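 Compounds dissolved in DMSO were applied to ERR cells seeded at 2,000 per well 6 h earlier. Cell viability followed 17.5 h later via 30-min CellTiter-Fluor fluorescence.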

[18] = qHTS assay to identify small molecule agonists of the retinoic acid receptor (RAR) signaling pathway (AID 1159553); also: % is scaled to controls: 0 for no effect and ±100 for the full control effect
Outline: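 6 hr compound exposure (DMSO vehicle) of overnight-plated C3RL4 RARE-luc cells at 37 C; luminescence quantified after 30 min RT with luciferase reagent.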

Chain of Retinoic acid receptor RXR-alpha (Homo sapiens) (P19793 whole entry, looked up): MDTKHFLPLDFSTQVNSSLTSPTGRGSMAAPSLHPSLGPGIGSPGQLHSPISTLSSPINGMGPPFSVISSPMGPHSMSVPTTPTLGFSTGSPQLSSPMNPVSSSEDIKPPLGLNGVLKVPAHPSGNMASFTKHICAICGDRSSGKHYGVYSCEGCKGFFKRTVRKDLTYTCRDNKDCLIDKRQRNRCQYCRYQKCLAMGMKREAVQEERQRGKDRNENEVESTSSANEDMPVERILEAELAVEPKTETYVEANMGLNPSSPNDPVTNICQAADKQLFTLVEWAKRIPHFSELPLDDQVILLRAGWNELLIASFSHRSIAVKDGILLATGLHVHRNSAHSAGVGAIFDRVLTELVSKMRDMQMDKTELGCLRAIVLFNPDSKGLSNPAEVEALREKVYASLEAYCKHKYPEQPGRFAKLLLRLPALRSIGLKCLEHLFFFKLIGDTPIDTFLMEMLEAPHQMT
Chain of Luciferin 4-monooxygenase (Photinus pyralis) (P08659 whole entry, looked up): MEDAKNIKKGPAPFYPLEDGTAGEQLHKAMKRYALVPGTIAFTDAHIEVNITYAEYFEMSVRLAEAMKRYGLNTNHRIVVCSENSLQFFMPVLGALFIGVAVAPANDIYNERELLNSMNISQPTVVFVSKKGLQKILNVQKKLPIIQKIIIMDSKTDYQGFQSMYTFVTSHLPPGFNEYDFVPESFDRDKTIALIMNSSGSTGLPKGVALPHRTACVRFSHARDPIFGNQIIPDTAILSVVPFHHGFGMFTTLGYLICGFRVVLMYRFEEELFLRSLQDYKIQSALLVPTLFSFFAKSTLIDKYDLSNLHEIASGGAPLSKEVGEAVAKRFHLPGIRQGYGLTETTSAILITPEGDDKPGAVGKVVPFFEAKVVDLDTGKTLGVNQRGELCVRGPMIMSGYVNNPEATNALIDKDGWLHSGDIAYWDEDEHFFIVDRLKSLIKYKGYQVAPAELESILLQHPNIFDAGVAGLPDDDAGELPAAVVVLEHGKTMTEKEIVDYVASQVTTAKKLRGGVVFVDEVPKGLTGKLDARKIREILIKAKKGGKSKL

CN1CCN(CCCN2c3ccccc3Sc3ccc(Cl)cc32)CC1
inactive: Potency [1] | Potency [2] | Potency [4] | Potency [8] | Potency [9]
active: Potency [3] 9.52 µM | Potency [5] 26.6 µM | Potency [6] 27.6 µM | Potency [7] 29.8 µM

Cc1ccc(C2OC[C@@H]3OC(c4ccc(C)cc4)O[C@H]([C@H](O)CO)[C@@H]3O2)cc1 (stereo partly drawn)
inactive: Potency [1] | Potency [2] | Potency [10] | Potency [11] | Potency [4] | Potency [7] | Potency [8] | Potency [9] | Potency [12]

CCOC(=O)OC(=O)OCC
inactive: Potency [1] | Potency [2] | Potency [10] | Potency [11] | Potency [3] | Potency [4] | Potency [7] | Potency [8] | Potency [9]

CN1CCN(c2ccccc2/C=C2\SCCN(c3ccc(Cl)c(Cl)c3)C2=O)CC1
inactive: Potency [8]
active: Potency [13] 43.6 µM | Potency [1] 68.6 µM | Potency [14] 7.7 µM | Potency [7] 54.5 µM | Potency [9] 43.3 µM

CCc1cccc(CC)c1
inactive: Potency [1] | Potency [2] | Potency [10] | Potency [11] | Potency [3] | Potency [4] | Potency [5] | Potency [7] | Potency [8] | Potency [9]

O=C(c1ccccc1)c1ccc(Cl)cc1
inactive: Potency [1] | Potency [4] | Potency [7] | Potency [9] | Potency [12]
active: Potency [14] 68.6 µM

CN(C/C=C/c1ccccc1)Cc1cccc2ccccc12
inactive: Potency [1] | Potency [7] | Potency [8] | Potency [9]
active: Potency [3] 13.4 µM | Potency [4] 26.6 µM

COc1cc(OC)nc(NC(=O)NS(=O)(=O)Nc2ccccc2C(=O)N(C)C)n1
inactive: Potency [14] | Potency [2] | Potency [10] | Potency [11] | Potency [3] | Potency [4] | Potency [7] | Potency [8] | Potency [9]

Oc1ccc2c(c1)CCC2
inactive: Potency [1] | Potency [2] | Potency [10] | Potency [11] | Potency [3] | Potency [4] | Potency [5] | Potency [7] | Potency [8] | Potency [9] | Potency [12]

CCC1(C)C(=O)N(Cl)C(=O)N1Cl (stereo not drawn)
inactive: Potency [1] | Potency [2] | Potency [10] | Potency [11] | Potency [3] | Potency [4] | Potency [5] | Potency [7] | Potency [8] | Potency [9] | Potency [12]

CCCCCCCCc1ccc(Nc2ccc(CCCCCCCC)cc2)cc1
inactive: Potency [1] | Potency [2] | Potency [10] | Potency [11] | Potency [3] | Potency [4] | Potency [7] | Potency [8] | Potency [9]

C=C1CC[C@H]2O[C@]2(C)CC[C@@H]2[C@@H]1CC2(C)C
inactive: Potency [14] | Potency [2] | Potency [10] | Potency [11] | Potency [3] | Potency [4] | Potency [7] | Potency [8] | Potency [9] | Potency [12]

Clc1nc(C(Cl)(Cl)Cl)c(Cl)c(Cl)c1Cl
inactive: Potency [13] | Potency [2] | Potency [8]
active: Potency [1] 30.6 µM

CN1CCN(CCCN2c3ccccc3Sc3ccc(C(F)(F)F)cc32)CC1
inactive: Potency [1] | Potency [2] | Potency [15] | Potency [16] | Potency [8] | Potency [9]
active: Potency [13] 23.9 µM | Potency [3] 21.3 µM | Potency [5] 23.7 µM | Potency [7] 29.8 µM

COc1cc(C(C)C)ccc1C
inactive: activity, negative = cytotoxicity [1] -0.985% [at 19 µM] | viability change, negative = cytotoxic [2] 8.58% [at 15.8 µM] | activation [11] -1.52% [at 15.8 µM] | activity change, negative = cytotoxicity [3] 10.4% [at 15.8 µM] | activity change, negative = cytotoxicity [4] -0.431% [at 19 µM] | viability change, negative = cytotoxic [7] 2.54% [at 19 µM] | activity change, negative = inhibition [8] 1.91% [at 23.6 µM] | viability change, negative = cytotoxic [9] 2.67% [at 19 µM] | activity change, negative = cytotoxicity [12] 1.68% [at 19 µM]

Cn1c(=O)[nH]c2ncn(C)c2c1=O
inactive: Potency [1] | Potency [2] | Potency [10] | Potency [11] | Potency [5] | Potency [17] | Potency [6] | Potency [7] | Potency [8] | Potency [9] | Potency [12]

CC1(C)[C@H](C(=O)OCc2cccc(Oc3ccccc3)c2)[C@@H]1C=C(Cl)Cl
inactive: Potency [14] | Potency [2] | Potency [10] | Potency [11] | Potency [3] | Potency [4] | Potency [7] | Potency [8] | Potency [9] | Potency [12]

O=C(CCCCCCCCc1cccnc1)N1CCC(C=C(c2ccccc2)c2ccccc2)CC1
active: Potency [1] 68.6 µM | Potency [7] 54.5 µM
inactive: Potency [13] | Potency [2] | Potency [5] | Potency [18] | Potency [8]

C=CC(=O)OCC(Br)CBr (stereo not drawn)
inactive: Potency [1] | Potency [2] | Potency [10] | Potency [11] | Potency [5] | Potency [7] | Potency [8] | Potency [9]

c1ccc(-c2ccccc2-c2ccccc2)cc1
inactive: Potency [1] | Potency [2] | Potency [4] | Potency [5] | Potency [7] | Potency [8] | Potency [9] | Potency [12]

O=C(Nc1ccc([N+](=O)[O-])cc1)Nc1ccc([N+](=O)[O-])cc1 (tested in a mixture with another compound)
inactive: Potency [1] | Potency [2] | Potency [10] | Potency [11] | Potency [4] | Potency [8] | Potency [9]

CSc1nnc(C(C)(C)C)c(=O)[nH]1
inactive: Potency [1] | Potency [2] | Potency [10] | Potency [11] | Potency [3] | Potency [7] | Potency [8] | Potency [9] | Potency [12]

CCNc1nc(NC(C)(C)C)nc(OC)n1
inactive: Potency [1] | Potency [2] | Potency [10] | Potency [11] | Potency [4] | Potency [5] | Potency [7] | Potency [8] | Potency [9]

C=CCc1cc(S(=O)(=O)c2ccc(O)c(CC=C)c2)ccc1O
inactive: Potency [13] | Potency [1] | Potency [2] | Potency [4] | Potency [18] | Potency [8] | Potency [9] | Potency [12]
active: Potency [5] 54.5 µM

CC/C(=C(/c1ccc(O)cc1)c1ccc(OCCN(C)C)cc1)c1ccccc1
active: Potency [1] 40.3 µM | Potency [2] 36.2 µM | Potency [3] 14.4 µM | Potency [4] 35.9 µM | Potency [7] 32 µM | Potency [9] 40.3 µM
inactive: Potency [8]

Cc1cc(Br)ccc1NC(=O)CCl
inactive: Potency [4] | Potency [8]
active: Potency [13] 19.5 µM | Potency [1] 27.3 µM | Potency [14] 19.3 µM | Potency [7] 19.3 µM | Potency [9] 48.6 µM | Potency [12] 54.5 µM

CC(C)c1ccc2sc3ccccc3c(=O)c2c1
active: Potency [8] 1.59 µM
inactive: Potency [13] | Potency [1] | Potency [2] | Potency [10] | Potency [7] | Potency [9] | Potency [12]

CCSCC
inactive: Potency [13] | Potency [1] | Potency [2] | Potency [10] | Potency [3] | Potency [4] | Potency [7] | Potency [8] | Potency [9]
